Assay in all cases: Confirmatory Screen for Target Class Profiling of Small Molecule Inhibitors of Methyltransferases (AID 1745852); on activity change, negative = inhibition: on the % scale 0 is the no-effect control and ±100 the full control effect
Test [1] deals with Catechol O-methyltransferase (Homo sapiens) (UniProt P21964). The conditions noted are these: MTase-Glo luminescence, SAH detection, recombinant enzyme; measured here: COMT max response; stronger effect = lower value.
For test [2], the target named is Guanidinoacetate N-methyltransferase (Homo sapiens) (UniProt Q14353). Conditions: MTase-Glo luminescence, SAH detection, recombinant enzyme; activity change, negative = inhibition: at 57.3 µM (top of the series) unless noted; series mostly up to 57.3 µM.
The target in test [3] is Nicotinamide N-methyltransferase (Homo sapiens) (UniProt P40261). The conditions noted are these: MTase-Glo luminescence, SAH detection, recombinant enzyme; measured here: NNMT max response; stronger effect = lower value.
Test [4] has as its target Phenylethanolamine N-methyltransferase (Homo sapiens) (UniProt P11086). Conditions: MTase-Glo luminescence, SAH detection, recombinant enzyme; measured here: PNMT max response; stronger effect = lower value.

This note sets out measurements from PubChem BioAssay (NCATS).

Nicotinamide N-methyltransferase (Homo sapiens), sequence (P40261 whole entry, looked up): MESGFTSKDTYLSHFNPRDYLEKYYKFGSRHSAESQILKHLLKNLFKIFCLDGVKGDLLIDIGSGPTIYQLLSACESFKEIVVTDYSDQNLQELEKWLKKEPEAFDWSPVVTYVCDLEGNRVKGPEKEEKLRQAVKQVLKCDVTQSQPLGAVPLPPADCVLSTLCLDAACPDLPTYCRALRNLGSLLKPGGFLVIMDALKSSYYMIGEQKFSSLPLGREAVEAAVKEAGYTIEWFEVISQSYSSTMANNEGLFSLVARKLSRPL
Catechol O-methyltransferase (Homo sapiens), sequence (P21964 whole entry, looked up): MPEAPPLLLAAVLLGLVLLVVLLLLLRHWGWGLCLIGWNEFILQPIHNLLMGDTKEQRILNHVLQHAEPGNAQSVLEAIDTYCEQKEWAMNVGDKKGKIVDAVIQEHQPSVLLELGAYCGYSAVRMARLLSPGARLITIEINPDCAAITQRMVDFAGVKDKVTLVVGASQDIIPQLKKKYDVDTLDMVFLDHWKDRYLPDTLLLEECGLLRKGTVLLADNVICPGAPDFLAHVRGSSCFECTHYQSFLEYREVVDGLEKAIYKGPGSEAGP
Phenylethanolamine N-methyltransferase (Homo sapiens), sequence (P11086 whole entry, looked up): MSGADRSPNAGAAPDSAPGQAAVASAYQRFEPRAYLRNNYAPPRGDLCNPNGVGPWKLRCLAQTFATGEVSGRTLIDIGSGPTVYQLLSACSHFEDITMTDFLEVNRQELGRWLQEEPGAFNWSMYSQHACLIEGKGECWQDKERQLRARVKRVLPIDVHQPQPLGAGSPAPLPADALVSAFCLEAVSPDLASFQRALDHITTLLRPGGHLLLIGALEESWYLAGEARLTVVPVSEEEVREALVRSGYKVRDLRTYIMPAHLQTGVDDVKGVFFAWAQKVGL

With `Cc1noc2c(N3CCOCC3)cc(-c3cccs3)nc12`, the activity in test [1] was -4.75%; in test [3], -22.1%; in test [4], -11.9%. For the same compound, in test [2], the activity change, negative = inhibition stood at 2.07% [at 85.7 µM].

With `O=C1c2ccccc2C(=O)c2cc(S(=O)(=O)NCCO)ccc21`, the activity in test [1] was -11%; in test [3], -0.735%; in test [4], -29.7%. Also, the activity change, negative = inhibition in test [2] worked out at 0%.

Take `CC(C)Cn1c(=O)c2ccccc2n2c(CCC(=O)Nc3ccc(F)c(F)c3)nnc12`: the activity in test [1] is -1.85%; in test [3] it was -38.2%; in test [4], -5.35%. For the same compound, the activity change, negative = inhibition in test [2] stood at 1.46%.

For the compound `COc1ccc(CCNc2nc3c(S(=O)(=O)c4ccccc4)nnn3c3ccccc23)cc1OC`, the activity in test [1] was -10.7%; in test [3], -17.5%; in test [4], -12.4%. For the same compound, in test [2], the activity change, negative = inhibition is -7.04%.

Turning to `COc1ncccc1-c1cc2c(ccn2CC2CCN([S+](C)(=O)[O-])CC2)c(N2CCOCC2)n1`, the activity was -8.55% in test [1], -94.7% in test [3] and -10.8% in test [4]. In test [2], the activity change, negative = inhibition came to 1.38%.

With `COc1cccc2c1OCCCN(c1cc(C3CC(O)C3)nc(N)n1)C2` (stereo unspecified), the activity in test [1] amounted to 5.04%; in test [3] it was 3.54%; in test [4], 4.23%. In addition, the activity change, negative = inhibition in test [2] is 6.51%.

Consider `CCCC1c2cccn2CCN1C(=O)Nc1ccc(Br)c(C)c1` (stereo unspecified), for which the values for the activity in test [1], in test [3] and in test [4] were -4.66%, -7.57% and -6.57%, respectively. Moreover, the activity change, negative = inhibition in test [2] was -2.02%.

For the compound `O=C(NCc1cccc(Cl)c1)c1cnc2c(c1)N(C(=O)Cc1ccc(O)cc1)CCC2`, the values for the activity in test [1], in test [3] and in test [4] were -2.5%, -5.79% and -1%, respectively. In test [2], the activity change, negative = inhibition was -3.31% [at 85.7 µM].

`Cc1cc(-c2cc3c(cn2)N(C)CCN(C)C3)ccn1`: the figures for the activity in test [1], in test [3] and in test [4] were 5.42%, 2.35% and 3.56%, respectively. Besides, in test [2], the activity change, negative = inhibition was 4.1% [at 114 µM].

For the compound `CCCC1c2cccn2CCN1C(=O)Nc1ccccc1Br` (stereo unspecified), the activity in test [1] is -6.73%; in test [3], -13.8%; in test [4], -7.98%. Also, in test [2], the activity change, negative = inhibition is -3.12%.

For `CCc1cc2c(cc3n2CC(C)(C(=O)NC2CCC(C)CC2)N(C(C)CCc2ccco2)C3=O)s1` (stereo unspecified), the activity in test [1] was -10.7%; in test [3], -6.06%; in test [4], -12.3%. The activity change, negative = inhibition in test [2] was -18.6%.

Turning to `Cn1cc(-c2cc3c(ccn3Cc3ccncc3)c(N3CCOCC3)n2)cn1`, the activity in test [1] was -2.2%; in test [3], -4.04%; in test [4], -7.43%. Besides, the activity change, negative = inhibition in test [2] is -2.92% [at 85.7 µM].

As to `O=C(Cc1ccsc1)Nc1ccc2c(N3CCCC3)ncnc2c1`, the results for the activity in test [1], in test [3] and in test [4] were 0.696%, 3.05% and -6.83%, respectively. Also, the activity change, negative = inhibition in test [2] stood at 4.54%.

For the compound `Cc1cc(F)ccc1NS(=O)(=O)c1ccc2[nH]c3c(c2c1)CCCC3`, the activity was 0% in test [1], -33.2% in test [3] and 0% in test [4]. For the same compound, in test [2], the activity change, negative = inhibition came to 0.252%.
